Experimental data from PubChem BioAssay (NCI).
About 83,000 compounds went through this panel and 20% of them were active in at least one assay; those are over-represented in the sample as a whole.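 Percent growth is the endpoint: 0 to 100 indicates growth inhibition (40 means 60% inhibition), 0 means no net growth, and negative values indicate cell death.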 Values without a mark were called inactive. Calls of active or inactive are those of the source. Rule for the calls: active = growth percent below 10; inactive = the rest.

Key:
Experiment in all cases: NCI-60 one-dose screen, 48 h (100 = growth as untreated, 0 = no growth, -100 = all killed)
Details in all cases: 10 µM
SK-MEL-2 melanoma = tested on: SK-MEL-2 melanoma
EKVX NSCLC = tested on: EKVX NSCLC
UO-31 renal = tested on: UO-31 renal
TK-10 renal = tested on: TK-10 renal
ACHN renal = tested on: ACHN renal
CAKI-1 renal = tested on: CAKI-1 renal
A498 renal = tested on: A498 renal
MOLT-4 leukemia = tested on: MOLT-4 leukemia
SR leukemia = tested on: SR leukemia
RPMI-8226 leukemia = tested on: RPMI-8226 leukemia
OVCAR-8 ovarian = tested on: OVCAR-8 ovarian
OVCAR-5 ovarian = tested on: OVCAR-5 ovarian
OVCAR-4 ovarian = tested on: OVCAR-4 ovarian
SK-OV-3 ovarian = tested on: SK-OV-3 ovarian
OVCAR-3 ovarian = tested on: OVCAR-3 ovarian
HS 578T breast = tested on: HS 578T breast
NCI/ADR-RES ovarian = tested on: NCI/ADR-RES ovarian
CCRF-CEM leukemia = tested on: CCRF-CEM leukemia
IGROV1 ovarian = tested on: IGROV1 ovarian

| Structure (SMILES) | growth (SK-MEL-2 melanoma) | growth (EKVX NSCLC) | growth (UO-31 renal) | growth (TK-10 renal) | growth (ACHN renal) [%] | growth (CAKI-1 renal) | growth (A498 renal) | growth (MOLT-4 leukemia) | growth (SR leukemia) | growth (RPMI-8226 leukemia) | growth (OVCAR-8 ovarian) [%] | growth (OVCAR-5 ovarian) [%] | growth (OVCAR-4 ovarian) | growth (SK-OV-3 ovarian) | growth (OVCAR-3 ovarian) | growth (HS 578T breast) [%] | growth (NCI/ADR-RES ovarian) [%] | growth (CCRF-CEM leukemia) | growth (IGROV1 ovarian) |
| --- | --- | --- | --- | --- | --- | --- | --- | --- | --- | --- | --- | --- | --- | --- | --- | --- | --- | --- | --- |
| COc1ccc(-c2nnc(SC/C(=N\O)c3ccccc3)o2)cc1 | 102% | 95.8% | 97.1% | 107% | 101 | 95.1% | 80.8% | 80.4% | 100% | 88.8% | 107 | 108 | 104% | 87.9% | 99.1% | 94 | 91.2 | – | – |
| O=C(/C=C/c1ccc(Cl)cc1)c1ccc(Br)cc1 | 104% | 97.2% | 90% | 81.2% | 104 | 101% | -44.1% (active) | 97.7% | 71.4% | 28.1% | 103 | 91.8 | 92.5% | – | 100% | 124 | 101 | 110% | 88.2% |
| CCOC(=O)[C@@H](Cc1ccccc1)NC(=O)c1[nH]c2ccc(Cl)cc2c(=O)c1C | 89% | 97.4% | 84.7% | 91.3% | 95.6 | 86.6% | 143% | 93.3% | – | 83.1% | 97.8 | 106 | 102% | 100% | 111% | 94.2 | 106 | 74.4% | 96.2% |
| CN(C)CCCN1c2ccccc2Sc2ccc(C(F)(F)F)cc21 | -16.3% (active) | 43.4% | 18.7% | 25% | – | 22.4% | 62.8% | 6.88% (active) | -42.3% (active) | 22.5% | 44.4 | – | 44.4% | 20.2% | 8.18% (active) | 27 | 10.4 | 16.5% | 17% |
| CS(=O)(=O)Nc1ccc([N+](=O)[O-])cc1Oc1ccccc1 | 125% | 87.6% | 81.5% | 117% | – | 78.7% | 92% | 84.8% | 87% | 83.2% | 92.1 | – | 97% | 97.3% | 95.4% | 98.2 | 96.8 | 85.5% | 106% |
| COC(=O)c1cnc2c(c1)Oc1ccccc1-c1ccnn1-2 | 96.3% | 92.1% | 80.8% | 95.3% | 101 | 86.8% | 90.4% | 91.1% | 85% | 95% | – | 108 | 103% | 95.4% | 114% | 93.7 | 105 | 94.9% | 95.7% |
| CC(C)c1[nH]nc2c(NCc3ccc(-c4ccccn4)cc3)nc(SCCN)nc12 | -82.1% (active) | 1.6% (active) | 0.673% (active) | -2.72% (active) | – | 25.6% | -69.5% (active) | -0.423% (active) | -7.09% (active) | -16.7% (active) | 10.9 | 13.6 | -3.8% (active) | 3.32% (active) | 5.51% (active) | 11.1 | 48 | -0.568% (active) | 10.3% |
| COc1cc(OC)cc(-c2n/c(=C\c3c(O)[nH]c4ccc(OC)cc34)cc3c2=Nc2ccccc2-3)c1 | 108% | 96.6% | 71.2% | 125% | 114 | 90.6% | 90.6% | 12.4% | 9.3% (active) | 77.8% | 72.7 | 122 | 15.3% | – | 94.6% | 95.3 | 69.4 | – | 86.5% |
| O=C(Nc1cccc(Cl)c1)OCC(COC(=O)Nc1cccc(Cl)c1)(COC(=O)Nc1cccc(Cl)c1)[N+](=O)[O-] | 49.7% | 28.3% | 30.9% | 53.7% | 39.8 | 49.8% | 21.1% | 4.15% (active) | – | 19.5% | 44 | 89.1 | 30.8% | 64.8% | 20.6% | 52.1 | 35.4 | 21.4% | 42.3% |
| O=C1CC(c2cccc(-c3cccnc3)c2)=Nc2ccc(Br)cc2N1 | 49.5% | 36.9% | 41.9% | -9.34% (active) | 27.5 | 49.9% | -4.26% (active) | 27.1% | 51.1% | 40.7% | 17.2 | 91.5 | -4.81% (active) | 46.5% | 45% | 27.9 | 19 | – | – |
| CC(=O)/C(=C\c1ccc(Cl)cc1)c1ccccc1 | 39.3% | 32.9% | 52.2% | 57.1% | 29.6 | 15.6% | 15.7% | 11.9% | 6.01% (active) | 19% | – | 51.5 | 57.7% | 39.1% | -8.06% (active) | 23.8 | 30.7 | – | 28.5% |
| CC(=O)Oc1ccc(C2=Cc3ccc(OC(C)=O)cc3OC2C)cc1 (configuration not stated) | 61% | 56.7% | 18.6% | 82.7% | 10 | 43.6% | 82.6% | 36.7% | 8.85% (active) | 19.5% | – | 122 | 79.4% | 81% | 33.1% | 42.8 | 25 | 24.3% | 55.8% |
| Cc1ccc2c(c1)-c1cc(C)nn1-c1ccc(C#N)cc1O2 | 44.7% | 65.7% | 47.4% | 84.1% | 91.5 | 71.9% | 47.2% | 49.6% | 28% | 54.3% | 70.4 | 94.1 | 76.9% | 53.3% | 61.8% | 56.4 | 40.1 | – | 64.5% |
| CNC(=O)c1cc(Oc2ccc(NC(=O)Nc3ccc(Cl)c(OC(C)C)c3)c(F)c2)ccn1 | 50.2% | 34.8% | 45.2% | 66.7% | 41.9 | 64.1% | 48.7% | 30.9% | 40.8% | 26.8% | – | 85.3 | 24.1% | 82.8% | 58.3% | 64.6 | 56 | 46.8% | 60.8% |
| O=[N+]([O-])c1ccc(S(=O)(=O)OCCCCOS(=O)(=O)c2ccc([N+](=O)[O-])cc2)cc1 | 115% | 95.8% | 90.1% | 113% | 110 | 97.9% | 104% | 94.7% | 100% | 106% | 108 | 103 | 108% | 115% | 105% | 105 | 98.9 | – | 115% |
| Cc1ccc(-n2c(-c3cc4c([nH]c5ccccc54)c(-c4cccc(O)c4)n3)n[nH]c2=S)cc1 | -48.1% (active) | 19.4% | 30.9% | 24.9% | 32.6 | 7.33% (active) | -40% (active) | 0.747% (active) | -21.8% (active) | -14.1% (active) | – | 50.1 | 26.4% | -14.5% (active) | -36.1% (active) | 23.4 | 61.7 | 7.56% (active) | -3.48% (active) |
